The list is not random: actives were taken first. Their share in the collection is about 2.8%.
Peg3 prom inh: inhibitors of Peg3 promoter; 1.7% of 360,000 active; inhibition, % at 20 µM; AID 588405; HeLa PEG-Prom luciferase reporter, luminescence, overnight;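 active = inhibition of at least 50% at 20 µM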
MITF TRPM1 inh: MITF TRPM1 promoter inhibition in SK-MEL-5 cells; 0.83% of 330,000 active; SK-MEL-5 TRPM1 promoter luciferase, 24 h; inhibition, % at 12.5 µM;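 active = mean inhibition across replicates of 60% or more, whatever share of single replicates reaches that level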
CF NFkB inh: cystic fibrosis NF-kB activation inhibition; 0.86% of 360,000 active; KKLEB NF-kB-GFP reporter, PAF-induced, GFP fluorescence overnight; inhibition, % at 5 µM;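 active = at least 50% inhibition at 5 µM, scaled per plate between neutral and stimulator controls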;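 note: PAF is a Pseudomonas aeruginosa culture filtrate used as stimulus; plate controls were PAF-stimulated DMSO wells for no effect and unstimulated DMSO wells for full effect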
HIF-2a block: blocks HIF-2a reporter activity; 786-0 RCC cells HIF-2a reporter, luciferase luminescence, overnight; inhibition, % at 18.8 µM; 0.72% of 360,000 active; AID 624352;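 active = inhibition of the luminescence signal of 40% or more relative to plate controls, in a single-dose primary screen at 18.75 µM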
Shn3 inh set2: Schnurri-3 reporter inhibition in Clone20 osteoblasts | Clone20 osteoblast Shn3 3'UTR firefly luciferase, 24 h | inhibition, % at 12.5 µM | 0.52% of 360,000 active;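 active = mean inhibition of at least 75% with every replicate also reaching 75%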;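 note: 0% = median of neutral control wells and 100% = pilot-screen positive control compound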
KKLEB cytotox: counter-screen for CF NF-kB inhibitors: cytotoxicity. KKLEB CF airway cells viability, ATPlite luminescence, overnight; active compounds read low; cells stimulated with P. aeruginosa culture filtrate. activity change (cytotoxicity), % at 5 µM. 0.36% of 360,000 active;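 active = corrected activity change at or below -50% at 5 µM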
The depositor's hits bear a star; / = not tested or not shown.

SMILES | Peg3 prom inh | MITF TRPM1 inh | CF NFkB inh | HIF-2a block | Shn3 inh set2 | KKLEB cytotox
Cc1ccc([C@@H]2CC(=O)[C@@H]3CN(S(=O)(=O)c4ccc(C)cc4)[C@H](c4ccccc4)C[C@@H]3N2S(=O)(=O)c2ccc(C)cc2)cc1 | 4 | / | 21 | 12 | 10 | 5
CCN(c1ccccc1)S(=O)(=O)c1cc2c(cc1C)NC(=O)CO2 | 6 | / | 2 | 16 | 11 | 1
Cc1cc2c(cc1C)N(C(=O)CCl)CCN2C(=O)CCl | 109* | 94* | 31 | 25 | -2 | -5
CCN1CCCC1CNC(=O)c1ccc2c(c1)NC(=O)/C(=C\c1ccc(OC)c(OC)c1)S2 (configuration not stated) | 40 | 87* | -8 | 21 | 1 | 5
FC(F)(F)c1cc(Cc2nc3ccccc3n2C(CCc2ccccc2)c2nc3ccccc3[nH]2)cc(C(F)(F)F)c1 (configuration not stated) | / | / | / | -74 | / | /
O=C(/C=C/c1ccccc1[N+](=O)[O-])c1ccc(F)cc1 | 107* | -2 | 6 | -122 | 17 | 3
COc1cc(OC)c2c(-c3ccccc3)cc(=O)oc2c1C(CCN1CCCC(C)C1)c1ccc(N(C)C)cc1 (configuration not stated) | 78* | 13 | 31 | 25 | 1 | -25
COCCCn1c(C)cc(C(=O)CN2c3cccc4cccc(c34)S2(=O)=O)c1C | -49 | 5 | 6 | -75 | -8 | -2
Cc1ccc(OCC(=O)NNc2c3ccccc3nc3ccccc23)cc1 | 83* | 1 | -12 | -10 | 26 | -3
O=C(CCl)NNC(=O)c1c(O)c2ccccc2[nH]c1=O | 58* | 4 | -9 | -26 | 0 | -3
CSC1=NC(C(Cl)(Cl)Cl)N=C(c2ccccc2)N1 (configuration not stated) | 21 | 21 | 14 | 11 | 0 | -2
C=CCNc1nc(NCc2ccc(NC(C)=O)cc2)c2sc(-c3ccccc3)cc2n1 | -116 | / | -7 | -63 | -9 | -60*
COc1ccc(/C=C2/SC(=O)N(CCC(=O)Nc3ccccc3C(=O)O)C2=S)cc1 | -10 | -7 | -2 | 57* | 20 | 26
O=C(CCCN1C(=O)/C(=C/c2cccs2)SC1=S)Nc1cccnc1 | 14 | -7 | 11 | 25 | 4 | -2
O=C1Nc2ccccc2/C1=N\N=C\C1=C(N2CCOCC2)C(=C\c2ccccc2)/CC1 | 77* | 20 | -6 | 21 | 19 | 11
COc1cc(NC(=S)NCCC(c2ccccc2)c2ccccc2)c(OC)cc1Cl | 53* | -11 | 6 | 16 | 2 | -4
O=C(NCc1ccc2c(c1)OCO2)c1ccccc1Cl | -5 | -6 | 2 | -40 | -18 | 0
O=C(CSc1n[nH]c(=O)n1C1CC1)Nc1ccccc1 | 5 | 10 | -3 | 3 | -17 | 20
Fc1ccccc1-c1csc(=Nc2cccnc2)n1CC1CCCO1 (configuration not stated) | -4 | 5 | -19 | -27 | -35 | 11
CCCCCn1c2c(c(=N)c3ccccc31)CCC2 | 8 | 28 | -54 | 5 | 68 | 17
CCOC(=O)C1CCN(Cc2cc(Cl)c3ccccc3c2O)CC1 | 14 | -4 | -8 | 28 | 53 | 13
Cc1cc(=O)[nH]c(N/N=C/c2ccccn2)n1 | 19 | 29 | 25 | -97 | 89* | -3
CCCCCCNC(=O)c1cn(CC)c2cc(N3CCN(C)CC3)c(F)cc2c1=O | 54* | 16 | 4 | 22 | 17 | -12
COc1ccc(Oc2coc3cc(OC(=O)c4cccs4)ccc3c2=O)cc1 | -19 | -4 | 7 | -44 | -19 | -3
COc1ccc(C(CCNCc2ccc(F)cc2)c2ccc(F)cc2)cc1 (configuration not stated) | 80* | 31 | 17 | -4 | 42 | -19
SMILES | Peg3 prom inh | MITF TRPM1 inh | CF NFkB inh | HIF-2a block | Shn3 inh set2 | KKLEB cytotox
FC(F)(F)C1=Nc2cccc3cccc(c23)N1 | 111* | 34 | -16 | -5 | -4 | -7
CNc1nc(NCc2ccccc2)c2ccccc2n1 | -1 | 14 | -22 | 9 | 35 | -1
Cc1cccc(NC(=O)c2ccc3nccnc3c2)c1C | -19 | -9 | 25 | -11 | -4 | -7
COc1cccc(N2CCN(C(=O)CCCCCNc3nc(=S)[nH]c4ccccc34)CC2)c1 | 63* | -4 | 4 | 0 | 70 | -21
O=C(O)CSc1ncnc2sc3c(c12)CCCC3 | -3 | 3 | 36 | 3 | -17 | -2
CCOc1ccc(OCC(=O)Nc2nccs2)cc1 | 59* | 52 | -2 | 38 | 8 | -9
Cc1cc(=O)oc2c3c(cc(OCC(=O)Nc4ccc(CCO)cc4)c12)OC(C)(C)CC3 | 5 | -8 | 6 | -21 | 91* | -10
CC1(C)Cc2c(sc(NC(=O)c3ccc4ncsc4c3)c2C(N)=O)C(C)(C)N1 | 22 | 78* | 6 | -54 | -48 | -22
COc1cc(CNC(C)c2ccccc2)cc(Br)c1OCc1ccc(F)cc1 (configuration not stated) | 59* | 10 | 40 | 16 | 21 | -29
Cc1cc(C)c(S(=O)(=O)N2CCCCC2)cc1N(C)S(=O)(=O)c1ccc(Cl)cc1 | 98* | -12 | 7 | 22 | -2 | -5
CC(=O)N1CCc2c(sc(NC(=O)C3CC3)c2-c2nc3ccccc3s2)C1 | 0 | 4 | -50 | -13 | 3 | -3
Cc1ccccc1Nc1cc2ccccc2c(=O)[nH]1 | -16 | 69* | 26 | -7 | 16 | -7
O=C(Nc1ccc(-c2nc3ccccc3[nH]2)cc1)c1ccc2c(c1)OCO2 | 64* | 39 | 39 | -3 | 37 | -34
Clc1ccccc1OCc1nn2c(-c3ccncc3)nnc2s1 | -9 | 5 | 14 | 2 | 9 | -12
COc1ccc(NC(=S)N2CCN(C(=O)c3ccco3)CC2)cc1OC | 0 | 3 | -43 | 13 | -12 | 20
O=C(c1ccc(NS(=O)(=O)/C=C/c2ccccc2)cc1)N1CCCCC1 | 13 | 12 | 56* | 21 | 2 | -69*
Cc1nc(C)c(-c2csc(Nc3cccc(O)c3)n2)s1 | -245 | -42 | -25 | -276 | -5 | 9

Screens from PubChem.
